Assay outcomes (PubChem BioAssay)
This excerpt belongs to a sample that is enriched for hits.
HIV RNase H inh = HIV-1 RT RNase H inhibitors, primary screen, biochemical, fluorescence. Gag-Pol polyprotein (Human immunodeficiency virus type 1 group M subtype B (isolate …. RT-RNase H RNA/DNA duplex cleavage. inhibition, % at 10 µM. actives 1.9% (n = 65,000). AID 565, 2006; in the data active = inhibition above about 50%
RmlCD inh mix = RmlC and RmlD coupled enzyme inhibitors, primary screen, biochemical, 384-well, compound mixtures, retest; RmlC/RmlD coupled enzyme inhibition, 384-well mixture HTS; inhibition, % at 5.5 µM; actives 0.39% (n = 110,000); AID 1532, 2009; in the data active = inhibition above about 30%, passing the limit was not always enough; inconclusive = no clear call, values can overlap the other calls
RmlCD fluor art = counter-screen for RmlC/RmlD inhibitors: fluorescence artifact, dose response, artefact control, biochemical | shares compounds with RmlCD inh mix | RmlC/RmlD assay fluorescence artifact counter-screen | calls only | actives 96% (n = 360); call rule not given here;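 also: compound alone with no enzyme and no substrates present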
Active calls of the source: *; ? = inconclusive; . = not tested or not shown; + = active, no number.

SMILES	HIV RNase H inh	RmlCD inh mix	RmlCD fluor art
CCCCc1cc(=O)oc2c(CN3CCCC3)c(O)c(Cl)cc12	-9.0	124.0*	+
c1ccc(-c2cn3c(n2)SCC3)cc1	.	-0.3	.
COc1ccc(C2C(C(C)=O)=C(C)N=c3s/c(=C\c4ccco4)c(=O)n32)c(OC)c1 (stereo unspecified)	-0.7	5.1	.
CCOc1ccccc1C(=O)OCC(=O)Nc1ccc(N2CCCCC2)cc1	.	4.1	.
CCCCc1cc(=O)oc2c(CN(CC)CC)c(O)c(Cl)cc12	.	85.4*	+
COc1ccc(S(=O)(=O)N(C)CC(=O)Nc2ccc(C(F)(F)F)cc2)cc1Cl	.	9.3	.
CC(=O)c1c(C)[nH]c(C(=O)CSc2nnc(-c3ccccc3)o2)c1C	.	-7.1	.
OC[C@@H](O)[C@@H](O[C@H]1O[C@H](CO)[C@@H](O)[C@H](O)[C@H]1O)[C@H](O)[C@@H](O)CO	.	-12.9	.
CCOC(=O)CN1C=C(c2ccc3ccccc3n2)C(C[N+](=O)[O-])c2ccccc21 (stereo unspecified)	.	46.7*	+
CCOc1cccc2cc(-c3csc(NC(=O)CCC(=O)N4CCC(C)CC4)n3)c(=O)oc12	.	+	+
CCOc1ccc(NC(=O)c2oc3ccccc3c2NC(=O)C2CC2)cc1	7.4	.	.
NC(=O)CC(NC(=O)Cc1ccc(Cl)cc1)c1ccc(NCc2ccccc2)c([N+](=O)[O-])c1 (stereo unspecified)	.	-14.5	.
CCOc1ccc(Nc2oc(-c3cccc(Cl)c3)nc2C#N)cc1	.	35.6*	+
COc1ccc(/C=N/NC(=O)Nc2cccc3nsnc23)c(OC)c1	.	38.7*	+
Nc1nnc(-c2ccc(F)cc2)s1	16.8	-9.8	.
CCCc1cc(NCC2CCCO2)n2c(nc3ccccc32)c1C#N (stereo unspecified)	.	101.9*	+
Cc1csc(NC(=O)c2cc3c(s2)-c2ccccc2OC3)n1	39.9	-9.1	.
CCOC(=O)CSCC(=O)Nc1c(C(=O)C2CC2)oc2ccccc12	.	-18.2	.
CN1CCc2c(sc3c2C(=O)NC(c2cn(Cc4ccccc4)c4ccccc24)N3)C1 (stereo unspecified)	9.1	-2.5	.
CCOc1ccc(Nc2oc(-c3ccco3)nc2C#N)cc1	-8.5	-14.8	.
CCn1c(CSc2nc3ccccc3s2)nnc1SCC(=O)c1ccc(O)c(O)c1	.	-5.6	.
Cc1ccc(CN2CC(C(=O)O)CC2=O)cc1 (stereo unspecified)	.	8.3	.
COc1ccc(OC)c(/C=N/NC(=O)CC2C(=O)NN=C2C)c1 (stereo unspecified)	.	53.7*	+
CC(=O)Cc1nsc(NC(=O)c2ccc(-c3cccc(C(F)(F)F)c3)o2)n1	1.0	62.4	.
Cc1cc(=O)oc2cc(OC(=O)CCN3C(=O)c4ccccc4C3=O)ccc12	.	.	+
SMILES	HIV RNase H inh	RmlCD inh mix	RmlCD fluor art
COc1cccc(/C=N/NC(=O)CC2C(=O)NN=C2C)c1OC (stereo unspecified)	.	-0.4	.
CCCCNC(=O)c1ccc(CNc2c(N3CCC(C(=O)OCC)CC3)c(=O)c2=O)cc1	.	9.1	.
CCN1C(=C2C(=O)c3ccccc3C2=O)C=Cc2ccccc21	-9.8	15.4	.
CCn1c(-c2nonc2NC(=O)c2ccccc2)nc2ccccc21	.	12.2	.
COc1ccccc1NS(=O)(=O)c1cc(C(=O)N2CC(C)CC(C)C2)ccc1C (stereo unspecified)	.	-3.7	.
CCC(C)(C)n1nnnc1CN1CCN(C(c2ccccc2)c2ccccc2)CC1	.	-4.6	.
NC(=O)c1ccccc1NC(=O)NC1CCCCC1	.	2.1	.
CCOC(=O)CC(=O)CSc1nc(CC)c(C)cc1C#N	.	.	+
Cc1cccn2c(=O)c(C=Nc3ccc(Cl)cc3)c(NCCO)nc12	-17.5	1.2	.
COC(=O)c1nn(-c2ccc3c(c2)CCN3C(C)=O)cc1O	.	41.0*	+
Cc1ccc(S(=O)(=O)N[C@@H](Cc2ccccc2)C(=O)CCl)cc1	.	8.1	.
Cc1sc(NC(=S)NC(=O)C(C)(C)C)c(C(N)=O)c1C	.	-19.0	.
CCCCc1cc(=O)oc2cc(OCc3nn[nH]n3)c(Cl)cc12	-7.6	20.4	.
C/C=C/Cn1c(Br)nc2c1c(=O)[nH]c(=O)n2C	-8.1	-9.8	.
CCOC(=O)c1ccc(-n2c(N)c(C(=O)NCC3CCCO3)sc2=S)cc1 (stereo unspecified)	.	-9.0	.
Cc1ccc(NC(=O)NC(=O)N(c2ccccc2)S(C)(=O)=O)cc1	-11.9	-15.7	.
CO/C([O-])=N/c1c[n+](-c2ccc(C)cc2)no1	2.5	-1.3	.
CCOc1ccc(N(CC(=O)NC2CCCC2)C(=O)CSc2nnc(COc3ccccc3)o2)cc1	.	5.0	.
O=C(CCSc1nnc(-c2ccncc2)o1)Nc1ccccc1Cl	.	-6.6	.
CCNC(=O)NC(=O)COC(=O)c1ccccc1SCC(=O)NC(=O)NCC	3.6	+	+
N#Cc1ccccc1NC(=O)Nc1cccc(Cl)c1	-12.0	43.7*	+
COC(=O)c1c(N)n(-c2ccc(N3CCOCC3)cc2)c2nc3ccccc3nc12	0.5	.	.
COc1cc(=O)n(C)c2cc(N(C)C)ccc12	-16.4	79.8*	+
O=C(Nc1ccc2c(c1)OCO2)C1CCN(Cc2cnn(-c3ccccc3)c2-n2cccc2)CC1	10.2	-4.4	.
CCOC(=O)C(=O)/C(=C\N(C)C)c1onc(-c2c(Cl)cccc2Cl)c1C(=O)OC	.	-234.3	.
SMILES	HIV RNase H inh	RmlCD inh mix	RmlCD fluor art
C=CCOC(=O)c1sc(N2C(=O)c3oc4ccccc4c(=O)c3C2c2ccco2)nc1C (stereo unspecified)	36.2	.	.
CC(C)OC(=O)c1c(N)n(CCCN2CCOCC2)c2nc3ccccc3nc12	.	37.5*	+
CC(C)c1cc(NCCN2CCOCC2)n2c(nc3ccccc32)c1C#N	-3.7	.	.
O=C(NCCc1ccc(Cl)cc1)C1CCC(CNc2c(N3CCCCC3)c(=O)c2=O)CC1 (stereo unspecified)	.	-13.6	.
Cc1cccc(NS(=O)(=O)c2cc(C(=O)N3CCc4ccccc4C3)ccc2Cl)c1C	.	8.3	.
COCCCn1c(N)c(C(=O)OCCOC)c2nc3ccccc3nc21	-8.1	14.8	.
N#Cc1c(C(F)(F)F)cc(-c2ccc(Cl)cc2)[nH]c1=O	.	9.7	.
COCCCn1cnc2oc3nc4ccccc4nc3c2c1=O	-18.4	50.1*	+
COc1ccc(Br)cc1C(=O)Nc1cc(C)cc(C)c1	.	5.1	.
CC1=CC(=O)c2c(O)ccc(O)c2C1=O	.	-8.3	.
CC1CCN(C(c2cccs2)c2nnnn2Cc2ccccc2)CC1 (stereo unspecified)	.	7.1	.
N#Cc1c(-c2ccco2)cc(-c2ccccn2)nc1N	6.0	46.5*	+
Cc1ccc(CN2CC(C(=O)Nc3ccc4c(C)cc(=O)oc4c3)CC2=O)cc1 (stereo unspecified)	0.7	30.3	+
O=C1CSC(c2ccccc2)N1c1nnc(C23CC4CC(CC(C4)C2)C3)s1 (stereo unspecified)	.	-5.1	.
Cc1cc(C(=O)OCCO)c(C#N)c(N)n1	-2.1	45.6*	+
CCCCn1c(=O)nc2n(-c3ccccc3)c3ccccc3cc-2c1=O	.	37.1*	+
COC(=O)c1ccc(-c2cc(C(=O)O)c3cc4c(cc3n2)OCCO4)cc1	-13.3	47.5*	+
COc1ccc(-c2cc(C(F)(F)F)n3nc(C(=O)N(C)Cc4ccccc4)cc3n2)cc1OC	.	.	+
CC(C)C(=O)Nc1cccc2nsnc12	2.9	9.1	.
COc1cc(OC)c(-c2nn3c(-c4ccco4)nnc3s2)cc1OC	-17.8	10.2	.
CCc1cc(=O)oc2c(CN3CCN(C)CC3)c(O)c(Cl)cc12	-2.1	125.9*	+
COc1ccccc1C(=O)Nc1ccc(C(=O)N2CCCC2)cc1	.	-8.6	.
Cc1cc(C(=O)CN2C(=O)c3cccc(N)c3C2=O)c(C)n1Cc1cccs1	.	9.2	.
O=C(Nc1nnc(C2CC2)o1)c1ccc(S(=O)(=O)N2CCCc3ccccc32)cc1	1.8	.	.
